Data on four molecules can be found in PubChem BioAssay (NCI).

Compounds without any hit were thinned out: in the full panel of roughly 83,000, 20% have a hit.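 Activity criterion: percent growth below 10, measured after cells in 96-well plates were exposed to a single compound concentration for 48 hours.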 A number with no mark means an inactive call. Activity calls are given as the source filed them.

Test systems include HT29 colon; SNB-75 CNS; SNB-19 CNS; U251 CNS; PC-3 prostate; SK-MEL-5 melanoma; UACC-62 melanoma; LOX IMVI melanoma; SK-MEL-28 melanoma; SK-MEL-2 melanoma; EKVX NSCLC; SN12C renal; UO-31 renal; TK-10 renal; ACHN renal; CAKI-1 renal; A498 renal; CCRF-CEM leukemia; MOLT-4 leukemia.
Common to all, as to experiment: NCI-60 one-dose screen, 48 h (100 = growth as untreated, 0 = no growth, -100 = all killed)
Settings in all cases: 10 µM unless noted

Consider `COc1ccccc1-n1c(-c2cc(O)ccc2C)cn2c3c(=O)[nH]c(=O)n(C)c3nc12`, for which the growth with HT29 colon is 32%; in the test on SNB-75 CNS, -32% (active); in the test on SNB-19 CNS, 82.1%; in the test on U251 CNS, 83.8%; with PC-3 prostate, 67.1%; in the test with SK-MEL-5 melanoma it was 77.3%. In addition, the growth in the test with UACC-62 melanoma was 77.8%; with LOX IMVI melanoma it was 38.9%; in the test on SK-MEL-28 melanoma, 96.9%; with SK-MEL-2 melanoma, 89.7%; with EKVX NSCLC, 87.4%; in the test on SN12C renal, 41.6%. The growth in the test with UO-31 renal was 36.4%; with TK-10 renal, 99.2%; in the test on ACHN renal it was 27.1%; with CAKI-1 renal, 39.8%; in the test on A498 renal, 106%; in the test with CCRF-CEM leukemia it was 114%. The growth in the test on MOLT-4 leukemia is 71.5%.
In the case of `O=C(CBr)CN1C(=O)c2ccccc2C1=O`, the growth in the test with HT29 colon was 99.9%; with SNB-75 CNS it was 93.5%; in the test on SNB-19 CNS it was 115%; in the test with U251 CNS it was 101%; with PC-3 prostate it was 102%; in the test with SK-MEL-5 melanoma, 111%. Further, the growth is 102% in the test on UACC-62 melanoma; 94.7% in the test with LOX IMVI melanoma; 101% in the test with SK-MEL-28 melanoma; 108% in the test with SK-MEL-2 melanoma; 107% in the test on EKVX NSCLC; 109% with SN12C renal. Also, the growth with UO-31 renal was 88.8%; in the test on TK-10 renal, 100%; in the test on ACHN renal, 104%; in the test with CAKI-1 renal it was 98.6%; in the test with A498 renal it was 88.2%; in the test with CCRF-CEM leukemia it was 111%. For the same molecule, the growth in the test on MOLT-4 leukemia was 104%.
Consider `O=c1[nH]c(-c2ccc(Cl)cc2)cn1-c1ccc(-n2cc(-c3ccc(Cl)cc3)[nH]c2=O)cc1`, for which the growth is 102% with HT29 colon; 98.1% with SNB-75 CNS; 93.5% in the test on SNB-19 CNS; 104% with U251 CNS; 77.5% in the test on PC-3 prostate; 101% in the test with SK-MEL-5 melanoma. Besides, the growth with UACC-62 melanoma was 87.5%; with LOX IMVI melanoma it was 103%; in the test with SK-MEL-28 melanoma it was 101%; in the test with SK-MEL-2 melanoma, 95.9%; in the test with EKVX NSCLC, 109%; in the test on SN12C renal, 92%. For the same molecule, the growth was 105% with UO-31 renal; 103% in the test with TK-10 renal; 102% in the test with ACHN renal; 65.1% in the test with CAKI-1 renal; 109% in the test with A498 renal; 107% in the test with CCRF-CEM leukemia. Moreover, the growth in the test with MOLT-4 leukemia was 107%.
Take `O=C1CCCc2nc3sc4c(=O)n(-c5ccccc5Cl)nnc4c3cc21`: the growth in the test with HT29 colon was 77.5%; with SNB-75 CNS, 114%; with SNB-19 CNS, 93%; with U251 CNS, 88.5%; in the test on PC-3 prostate it was 83.6%; in the test on SK-MEL-5 melanoma it was 87.9%. Also, the growth with UACC-62 melanoma is 90.6%; in the test on LOX IMVI melanoma, 102%; in the test on SK-MEL-28 melanoma, 109%; in the test on SK-MEL-2 melanoma it was 95.2%; in the test with EKVX NSCLC, 91.7%; in the test on SN12C renal it was 90.4%. Further, the growth with UO-31 renal was 92.4%; with TK-10 renal, 95%; with ACHN renal, 107%; with CAKI-1 renal it was 97.6%; in the test on A498 renal, 95.5%; in the test with CCRF-CEM leukemia it was 85.1%. The growth in the test with MOLT-4 leukemia is 98.2%.
